# Measured values reported in the supplement of paper PMC8728848.
# Shown is part of a subset that was picked to be rich in the strongest signals.
# Columns and labels:
# Assay in all cases: glycan array binding signal (z-score within array); higher = stronger binding
# Conditions in all cases: glycan notation: IUPAC condensed, linker removed
# [1] = target: Fuc(a1-2)Gal(b1-3)GlcNAc(b1-2)Man(a1-3)[Fuc(a1-2)Gal(b1-3)GlcNAc(b1-2)Man(a1-6)]Man(b1-4)GlcNAc(b1-4)GlcNAc
# Summary of the method: (§1)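 Glycan array data came from 3228 arrays in the Consortium for Functional Glycomics database, and only arrays with an available protein sequence were kept. Glycan names were put into IUPAC-condensed notation, and columns mapping to the same glycan were averaged. The binding signal is a within-array Z-score, averaged across arrays of one protein sequence run at different concentrations or buffers and across linkers. A negative Z-score can be read as non-binding.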
# Fuc(a1-2)Gal(b1-4)GlcNAc = target: Fuc(a1-2)Gal(b1-4)GlcNAc
# Summary of the method: as §1
# [2] = target: Fuc(a1-2)Gal(b1-4)GlcNAc(b1-2)[Fuc(a1-2)Gal(b1-4)GlcNAc(b1-4)]Man(a1-3)[Fuc(a1-2)Gal(b1-4)GlcNAc(b1-2)Man(a1-6)]Man(b1-4)GlcNAc(b1-4)GlcNAc
# Summary of the method: as §1
# [3] = target: Fuc(a1-2)Gal(b1-4)GlcNAc(b1-3)Gal(b1-4)GlcNAc
# Summary of the method: as §1
# [4] = target: Fuc(a1-2)Gal(b1-4)[Fuc(a1-3)]GlcNAc
# Summary of the method: as §1
# [5] = target: Fuc(a1-2)[Gal(a1-3)]Gal(b1-3)GlcNAc(b1-3)GalNAc
# Summary of the method: as §1
# [6] = target: Fuc(a1-2)[Gal(a1-3)]Gal(b1-4)GlcNAc(b1-3)[Fuc(a1-2)[Gal(a1-3)]Gal(b1-4)GlcNAc(b1-6)]GalNAc
# Summary of the method: as §1
# [7] = target: Fuc(a1-2)[Gal(a1-3)]Gal(b1-4)[Fuc(a1-3)]GlcNAc(b1-3)GalNAc
# Summary of the method: as §1
# [8] = target: Fuc(a1-2)[GalNAc(a1-3)]Gal(b1-3)GlcNAc
# Summary of the method: as §1
# [9] = target: Fuc(a1-2)[GalNAc(a1-3)]Gal(b1-4)GlcNAc(b1-3)Gal(b1-4)GlcNAc
# Summary of the method: as §1
# Fuc(b1-3)GlcNAc = target: Fuc(b1-3)GlcNAc
# Summary of the method: as §1
# [10] = target: Gal(a1-3)Gal(b1-4)GlcNAc(b1-2)Man(a1-3)[Gal(a1-3)Gal(b1-4)GlcNAc(b1-2)Man(a1-6)]Man(b1-4)GlcNAc(b1-4)GlcNAc
# Summary of the method: as §1
# Gal(b1-2)Gal = target: Gal(b1-2)Gal
# Summary of the method: as §1
# Gal(b1-3)Gal(b1-4)GlcNAc = target: Gal(b1-3)Gal(b1-4)GlcNAc
# Summary of the method: as §1
# [11] = target: Gal(b1-3)Gal(b1-4)GlcNAc(b1-2)Man(a1-3)[Gal(b1-3)Gal(b1-4)GlcNAc(b1-2)Man(a1-6)]Man(b1-4)GlcNAc(b1-4)GlcNAc
# Summary of the method: as §1
# Gal(b1-3)GlcNAc = target: Gal(b1-3)GlcNAc
# Summary of the method: as §1
# [12] = target: Gal(b1-3)GlcNAc(b1-3)GalNAc
# Summary of the method: as §1
# Gal(b1-3)GlcNAc6S = target: Gal(b1-3)GlcNAc6S
# Summary of the method: as §1
# [13] = target: Gal(b1-3)[Neu5Ac(a2-6)]GalNAc
# Summary of the method: as §1
# [14] = target: Gal(b1-4)GalNAc(b1-3)[Fuc(a1-2)]Gal(b1-4)GlcNAc
# Summary of the method: as §1
# [15] = target: Gal(b1-4)GlcNAc(b1-2)Man(a1-6)Man(b1-4)GlcNAc(b1-4)GlcNAc
# Summary of the method: as §1
# [16] = target: Gal(b1-4)GlcNAc(b1-2)Man(a1-6)[GlcNAc(b1-2)Man(a1-3)]Man(b1-4)GlcNAc(b1-4)GlcNAc
# Summary of the method: as §1
# [17] = target: Gal(b1-4)GlcNAc(b1-3)Gal(b1-4)Glc
# Summary of the method: as §1
# [18] = target: Gal(b1-4)GlcNAc(b1-3)Gal(b1-4)GlcNAc(b1-3)Gal(b1-4)GlcNAc(b1-3)Gal(b1-4)GlcNAc(b1-2)Man(a1-3)[Gal(b1-4)GlcNAc(b1-3)Gal(b1-4)GlcNAc(b1-3)Gal(b1-4)GlcNAc(b1-3)Gal(b1-4)GlcNAc(b1-2)Man(a1-6)]Man(b1-4)GlcNAc(b1-4)[Fuc(a1-6)]GlcNAc
# Summary of the method: as §1
# [19] = target: Gal(b1-4)GlcNAc(b1-3)Gal(b1-4)GlcNAc(b1-3)Gal(b1-4)GlcNAc(b1-3)Gal(b1-4)GlcNAc(b1-3)Gal(b1-4)GlcNAc(b1-3)Gal(b1-4)GlcNAc(b1-2)Man(a1-3)[Gal(b1-4)GlcNAc(b1-3)Gal(b1-4)GlcNAc(b1-3)Gal(b1-4)GlcNAc(b1-3)Gal(b1-4)GlcNAc(b1-3)Gal(b1-4)GlcNAc(b1-3)Gal(b1-4)GlcNAc(b1-2)Man(a1-6)]Man(b1-4)GlcNAc(b1-4)GlcNAc
# Summary of the method: as §1
# [20] = target: Gal(b1-4)GlcNAc(b1-3)Gal(b1-4)GlcNAc(b1-3)GalNAc
# Summary of the method: as §1
# [21] = target: Gal(b1-4)GlcNAc(b1-3)Gal(b1-4)GlcNAc(b1-3)[Gal(b1-4)GlcNAc(b1-3)Gal(b1-4)GlcNAc(b1-6)]GalNAc
# Summary of the method: as §1
# [22] = target: Gal(b1-4)GlcNAc(b1-3)[Gal(b1-4)GlcNAc(b1-6)]GalNAc
# Summary of the method: as §1
# Gal(b1-4)GlcNAc6P = target: Gal(b1-4)GlcNAc6P
# Summary of the method: as §1
binder,measurement,setting,value
"AAL (Agrocybe aegerita), Q6WY08 (protein) MQGVNIYNISAGTSVDLAAPVTTGDIVTFFSSALNLNAGAGNPNNTTLNLFAENGAYLLHIAFRLQENVIIFNSRQPDGPWLVEQRVSDVANQFAGIDGKAMVTVFDHGDKYQVVINEKTVIQYTKQISGLTLSLSYNATEETSIFSTVVEAVTYTGLALEHHHHHH",glycan array binding signal (z-score),[1],-0.105
same,glycan array binding signal (z-score),Fuc(a1-2)Gal(b1-4)GlcNAc,-0.146
same,glycan array binding signal (z-score),[2],-0.119
same,glycan array binding signal (z-score),[3],-0.138
same,glycan array binding signal (z-score),[4],-0.147
same,glycan array binding signal (z-score),[5],-0.119
same,glycan array binding signal (z-score),[6],-0.138
same,glycan array binding signal (z-score),[7],-0.136
same,glycan array binding signal (z-score),[8],-0.152
same,glycan array binding signal (z-score),[9],-0.112
same,glycan array binding signal (z-score),Fuc(b1-3)GlcNAc,-0.123
same,glycan array binding signal (z-score),[10],7.5
same,glycan array binding signal (z-score),Gal(b1-2)Gal,-0.141
same,glycan array binding signal (z-score),Gal(b1-3)Gal(b1-4)GlcNAc,-0.135
same,glycan array binding signal (z-score),[11],6.91
same,glycan array binding signal (z-score),Gal(b1-3)GlcNAc,-0.146
same,glycan array binding signal (z-score),[12],-0.149
same,glycan array binding signal (z-score),Gal(b1-3)GlcNAc6S,-0.129
same,glycan array binding signal (z-score),[13],-0.159
same,glycan array binding signal (z-score),[14],-0.135
same,glycan array binding signal (z-score),[15],-0.162
same,glycan array binding signal (z-score),[16],-0.145
same,glycan array binding signal (z-score),[17],-0.142
same,glycan array binding signal (z-score),[18],-0.096
same,glycan array binding signal (z-score),[19],-0.099
same,glycan array binding signal (z-score),[20],-0.131
same,glycan array binding signal (z-score),[21],-0.125
same,glycan array binding signal (z-score),[22],-0.153
same,glycan array binding signal (z-score),Gal(b1-4)GlcNAc6P,-0.163
